# Results published in PubChem BioAssay (Tox21).
# Records with an inconclusive call do not appear. Where a call stands in place of a potency, no number is given. A number with no mark means an inactive call. The source made the active and inactive calls. Calls follow the shape of the full dose curve.
# Test system: not listed separately
# Assay: qHTS assay to identify small molecule agonists of the AP-1 signaling pathway (AID 1159526)
# Settings: ME-180 (cervical carcinoma) AP-1-bla reporter, beta-lactamase FRET ratio, 5 h; series mostly up to 76.8 µM
SMILES,Potency,activation
Cc1cccc(O)c1C,inactive,
CCOC(=O)C(C)C(C)=O (stereo unspecified),inactive,
CO[Si](OC)(OC)c1ccccc1,inactive,
CCN(CC)C(=O)Nc1ccc(OCC(O)CNC(C)(C)C)c(C(C)=O)c1 (stereo unspecified),inactive,
CC(C)(C)NCC(O)COc1ccccc1OCC1CCCO1 (stereo unspecified),inactive,
COC(=O)c1cccc(C(=O)OC)c1,inactive,
CC(C)(C)NCC(O)c1cc(O)cc(O)c1 (stereo unspecified),inactive,
O=Cc1ccc(Cl)cc1,inactive,
CC1COc2c(N3CCN(C)CC3)c(F)cc3c(=O)c(C(=O)O)cn1c23 (stereo unspecified),inactive,
O=C(Oc1ccccc1)c1ccccc1O,inactive,
C=CS(=O)(=O)O,inactive,
CC(=O)OCC1=C(C(=O)O)N2C(=O)[C@@H](NC(=O)Cc3cccs3)[C@H]2SC1,inactive,
NNCCc1ccccc1,inactive,
O=C(Cl)c1cccc(C(=O)Cl)c1,inactive,
COC(=O)/C=C/c1ccccc1,inactive,
O=c1n(CC2CO2)c(=O)n(CC2CO2)c(=O)n1CC1CO1 (stereo unspecified),inactive,
O=C(O)Cn1cnnn1,inactive,
CN1C(=O)c2ccc([N+](=O)[O-])cc2C1=O,inactive,
Cc1cccc([N+](=O)[O-])c1C(=O)O,inactive,

SMILES,Potency,activation
Cc1scc2c1N(C(=O)CN1CCN(C)CC1)c1ccccc1NC2=O,inactive,
CC(C)(C)NC(=O)[C@@H]1CN(Cc2cccnc2)CCN1C[C@@H](O)C[C@@H](Cc1ccccc1)C(=O)N[C@H]1c2ccccc2C[C@H]1O,inactive,
C/C=C/c1ccc(OCC)c(O)c1,inactive,
CC(C)C(=O)c1c(C(C)C)nn2ccccc12,inactive,
CCC[C@H](N[C@@H](C)C(=O)N1[C@H](C(=O)O)C[C@@H]2CCCC[C@@H]21)C(=O)OCC,inactive,
NC(Cc1ccc(Cl)cc1)C(=O)O (stereo unspecified),,-0.248% [at 0.29 µM]
O=C1NCC2(CCN(CCc3ccccc3)CC2)O1,inactive,
CC1COC(=O)O1 (stereo unspecified),inactive,
CCCN[C@H]1CCc2nc(N)sc2C1,inactive,
C[N+]1([O-])CCOCC1,inactive,
CC(C)CCOCc1ccccc1,inactive,
O=C(O)c1cccc(C(=O)O)c1,inactive,
COc1cc(C(=S)N2CCOCC2)ccc1O,inactive,
CCCNC(C)C(=O)Nc1ccccc1C (stereo unspecified),inactive,
c1ccc2n[nH]nc2c1,inactive,
CC1=C(C=O)C(C)(C)CC=C1,inactive,
CCOc1ccccc1C(N)=O,inactive,
O=C(O)CCc1ccccc1,inactive,
CC(N)=O,inactive,

# Target: Retinoic acid receptor RXR-alpha (Homo sapiens) (UniProt P19793)
# Assay: qHTS assay to identify small molecule agonists of the RXR signaling pathway (AID 1159527); also: nearly all actives have a fitted effect of over 35% in size; also: potency is read from the fitted curve at half-maximal effect
# Settings: HEK293T RXRa-UAS-bla, beta-lactamase ratio, 16 h; series mostly up to 76.8 µM
# Summary of the method: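 Fluorescence ratio readout (460 vs 530 nm) from GeneBLAzer RXR-alpha HEK 293T cells after 16 hr compound treatment; cells seeded 5 hr beforehand in low-serum, charcoal-stripped medium.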
# Sequence of Retinoic acid receptor RXR-alpha (Homo sapiens) (P19793 whole entry, looked up): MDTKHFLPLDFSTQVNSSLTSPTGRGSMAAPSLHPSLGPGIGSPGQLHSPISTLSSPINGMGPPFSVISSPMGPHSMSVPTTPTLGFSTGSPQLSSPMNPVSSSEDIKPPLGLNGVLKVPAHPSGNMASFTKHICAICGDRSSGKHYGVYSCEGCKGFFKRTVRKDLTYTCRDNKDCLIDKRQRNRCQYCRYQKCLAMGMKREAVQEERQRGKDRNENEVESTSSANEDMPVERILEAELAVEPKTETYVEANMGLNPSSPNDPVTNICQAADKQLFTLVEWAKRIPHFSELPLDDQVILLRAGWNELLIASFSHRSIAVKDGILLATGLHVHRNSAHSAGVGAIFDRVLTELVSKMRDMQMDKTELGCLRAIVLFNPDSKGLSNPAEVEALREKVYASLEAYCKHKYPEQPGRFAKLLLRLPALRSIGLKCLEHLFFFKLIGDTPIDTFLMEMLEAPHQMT
SMILES,Potency,activation
Cc1cccc(O)c1C,inactive,
CCOC(=O)C(C)C(C)=O (stereo unspecified),inactive,
CO[Si](OC)(OC)c1ccccc1,inactive,
CCN(CC)C(=O)Nc1ccc(OCC(O)CNC(C)(C)C)c(C(C)=O)c1 (stereo unspecified),inactive,
CC(C)(C)NCC(O)COc1ccccc1OCC1CCCO1 (stereo unspecified),inactive,
COC(=O)c1cccc(C(=O)OC)c1,inactive,
CC(C)(C)NCC(O)c1cc(O)cc(O)c1 (stereo unspecified),inactive,
O=Cc1ccc(Cl)cc1,inactive,
CC1COc2c(N3CCN(C)CC3)c(F)cc3c(=O)c(C(=O)O)cn1c23 (stereo unspecified),inactive,
O=C(Oc1ccccc1)c1ccccc1O,inactive,
C=CS(=O)(=O)O,inactive,
CC(=O)OCC1=C(C(=O)O)N2C(=O)[C@@H](NC(=O)Cc3cccs3)[C@H]2SC1,inactive,
NNCCc1ccccc1,inactive,
O=C(Cl)c1cccc(C(=O)Cl)c1,inactive,
COC(=O)/C=C/c1ccccc1,inactive,
O=c1n(CC2CO2)c(=O)n(CC2CO2)c(=O)n1CC1CO1 (stereo unspecified),3.89 µM (active),
O=C(O)Cn1cnnn1,inactive,
CN1C(=O)c2ccc([N+](=O)[O-])cc2C1=O,inactive,
Cc1cccc([N+](=O)[O-])c1C(=O)O,inactive,

SMILES,Potency,activation
Cc1scc2c1N(C(=O)CN1CCN(C)CC1)c1ccccc1NC2=O,inactive,
CC(C)(C)NC(=O)[C@@H]1CN(Cc2cccnc2)CCN1C[C@@H](O)C[C@@H](Cc1ccccc1)C(=O)N[C@H]1c2ccccc2C[C@H]1O,inactive,
C/C=C/c1ccc(OCC)c(O)c1,inactive,
CC(C)C(=O)c1c(C(C)C)nn2ccccc12,23.9 µM (active),
CCC[C@H](N[C@@H](C)C(=O)N1[C@H](C(=O)O)C[C@@H]2CCCC[C@@H]21)C(=O)OCC,inactive,
NC(Cc1ccc(Cl)cc1)C(=O)O (stereo unspecified),,-0.301% [at 0.29 µM]
O=C1NCC2(CCN(CCc3ccccc3)CC2)O1,inactive,
CC1COC(=O)O1 (stereo unspecified),inactive,
CCCN[C@H]1CCc2nc(N)sc2C1,inactive,
C[N+]1([O-])CCOCC1,inactive,
CC(C)CCOCc1ccccc1,inactive,
O=C(O)c1cccc(C(=O)O)c1,inactive,
COc1cc(C(=S)N2CCOCC2)ccc1O,inactive,
CCCNC(C)C(=O)Nc1ccccc1C (stereo unspecified),inactive,
c1ccc2n[nH]nc2c1,inactive,
CC1=C(C=O)C(C)(C)CC=C1,inactive,
CCOc1ccccc1C(N)=O,inactive,
O=C(O)CCc1ccccc1,inactive,
CC(N)=O,inactive,
